Laboratory results taken from PubChem BioAssay (Tox21).
Records with an inconclusive call do not appear. Values without a mark were called inactive. Calls of active or inactive are those of the source. Unless noted, calls follow the shape of the full dose curve.

System: not listed separately
Test: p53 small molecule agonists, cell-based qHTS assay (AID 1963582; active = well fitted activation curve with a large enough effect in the signal ratio in the repeat runs, not every such curve was filed as active; the % refers to the signal ratio)
Settings: HCT-116 p53RE-bla reporter, beta-lactamase FRET ratio, 16 h; series mostly up to 66 µM; activation: at the top concentration
Outline: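 Agonist activity was scored from beta-lactamase FRET fluorescence in p53RE-bla cells treated 16 h at 37 C with compounds in DMSO, substrate incubation being 2 h at room temperature.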
% is scaled to controls: 0 for no effect and ±100 for the full control effect.

Row | Compound | activation
1 | Cc1ccc(N(CC2=NCCN2)c2cccc(O)c2)cc1 | 10.5% [at 30.3 µM]
2 | COC(=O)c1cccc(Cl)c1 | -1.39%
3 | Cc1cccc(C(C)(C)C)c1O | 0.695%
4 | Cc1cn[nH]c1 | -3.5% [at 30.3 µM]
5 | CCCCCCCCCCCCCCCCCCOS(=O)(=O)O | -4.86%
6 | CCCCCCCCCCCCOC(=O)c1ccc(O)cc1 | -0.876%
7 | O=C1N(c2ccccc2)c2ccccc2C1(Cc1ccncc1)Cc1ccncc1 | 2.27% [at 30.3 µM]
8 | CCC(C=O)CC | -0.363%
9 | Cc1ccc2c(Cl)cc(Cl)c(O)c2n1 | 1.65% [at 30.3 µM]
10 | COc1ccc(CN(CCN(C)C)c2ncccn2)cc1 | 1.34% [at 30.3 µM]
11 | CCN1CCCC1CN (centres undefined) | -0.176% [at 30.3 µM]
12 | C/C(=N/NC(=O)c1ccncc1)C(=O)O | -2.41% [at 30.3 µM]
13 | O=C1Nc2cc(Cl)ccc2Oc2ccccc21 | -0.419% [at 30.3 µM]
14 | Clc1ccc2c(c1)CCc1cccnc1C2=C1CCNCC1 | 0.0111% [at 30.3 µM]
15 | CCC(=O)c1c(O)cc(O)cc1O | -2.31% [at 30.3 µM]
16 | CC(C)(O)c1ccc(CNC(=O)c2cccnc2Oc2ccc(F)cc2)cc1 | -3.87%
17 | CCCCCCCCN(C)CCCCCCCC | 0.365%
18 | CC(C)(C)C(=O)O | 2.83%
19 | OCCCCC(O)CO (centres undefined) | 1.46%
20 | CN(C)CC/C=C1/c2ccccc2COc2ccc(CC(=O)O)cc21 | 2.87% [at 30.3 µM]
21 | C=Cc1ccccc1C=C | 1.04% [at 172 µM]
22 | O=C=NCc1cccc(CN=C=O)c1 | -3.35% [at 13.5 µM]
23 | Nc1ccc(S(=O)(=O)Nc2ccccc2)cc1 | 0.896% [at 30.3 µM]
24 | O=Cc1ccc(F)c(Br)c1 | -1.56%
25 | CCC(CO)(CO)COCC(CC)(CO)CO | 0.627%
26 | Nc1ccccc1O | -1.53%
27 | OCC(CO)(CO)COCC(CO)(CO)CO | -0.737%

Molecular target: 5-hydroxytryptamine receptor 2A (Homo sapiens) (UniProt P28223)
Sequence (P28223 whole entry, looked up): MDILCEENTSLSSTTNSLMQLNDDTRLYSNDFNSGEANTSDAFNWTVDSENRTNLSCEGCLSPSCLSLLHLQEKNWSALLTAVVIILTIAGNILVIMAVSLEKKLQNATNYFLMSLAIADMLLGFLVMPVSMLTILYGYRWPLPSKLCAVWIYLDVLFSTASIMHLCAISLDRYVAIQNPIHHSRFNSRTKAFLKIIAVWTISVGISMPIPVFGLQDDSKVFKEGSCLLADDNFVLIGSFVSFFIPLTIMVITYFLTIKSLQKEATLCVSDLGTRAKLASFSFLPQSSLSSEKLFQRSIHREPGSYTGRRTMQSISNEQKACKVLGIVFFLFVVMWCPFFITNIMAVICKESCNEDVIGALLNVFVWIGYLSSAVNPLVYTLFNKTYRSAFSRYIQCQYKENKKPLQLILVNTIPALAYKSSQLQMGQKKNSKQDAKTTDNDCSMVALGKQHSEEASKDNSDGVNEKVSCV
Test: 5-hydroxytryptamine receptor 2A (HTR2A) small molecule antagonists, cell-based qHTS assay (AID 1963586); also: nearly all actives have a fitted effect of over 45% in size
Settings: HTR2A-CHO cells, DOI-induced calcium flux, fluorescence; series mostly up to 61.5 µM; activity, negative = inhibition: at the top concentration
Outline: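 Antagonist-mode intracellular calcium assay: DOI (4 nM) added after 5 min compound pre-incubation at room temperature to dye-loaded HTR2A-CHO cells. Fluorescence followed for 3 min, sampled every second.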

Row | Compound | activity, negative = inhibition
28 | COc1ccc(C(=O)c2ccc(OC)cc2O)c(O)c1 | -41.3%
29 | CC(C)c1ccc(C(=O)N=C(N)N)cc1S(C)(=O)=O | 13.3% [at 28.5 µM]
30 | CCC(C(=O)OCCN(CC)CC)c1ccccc1 (centres undefined) | -20% [at 28.5 µM]
31 | COC(=O)c1cccc(Cl)c1 | -17.1%
32 | CCCCCCCCCCCCCCCCCCOS(=O)(=O)O | -34.9%
33 | C[Si](C)(CCCN)O[Si](C)(C)CCCN | 8.24%
34 | CCCCCCCCCCCCOC(=O)c1ccc(O)cc1 | 0.743%
35 | O=C1N(c2ccccc2)c2ccccc2C1(Cc1ccncc1)Cc1ccncc1 | 4.08% [at 28.5 µM]
36 | CCC(C=O)CC | 12.7%
37 | Cc1ccc2c(Cl)cc(Cl)c(O)c2n1 | 13.3% [at 28.5 µM]
38 | COc1ccc(CN(CCN(C)C)c2ncccn2)cc1 | -24% [at 28.5 µM]
39 | C/C(=N/NC(=O)c1ccncc1)C(=O)O | -4.84% [at 28.5 µM]
40 | CC(C)(O)c1ccc(CNC(=O)c2cccnc2Oc2ccc(F)cc2)cc1 | -48.2%
41 | CCCCCCCCN(C)CCCCCCCC | -8.35%
42 | CC(C)(C)C(=O)O | -1.03%
43 | OCCCCC(O)CO (centres undefined) | 8.17%
44 | C=Cc1ccccc1C=C | 5.45% [at 159 µM]
45 | COc1ccc(/C=C/S(=O)(=O)NC(=O)c2ccc(C)cc2Cl)cc1 | 1.95%
46 | O=C=NCc1cccc(CN=C=O)c1 | 11.7% [at 12.7 µM]
47 | Cc1cc(S(=O)(=O)O)c(N)cc1Cl | 2.66%
48 | O=Cc1ccc(F)c(Br)c1 | 2.47%
49 | CCC(CO)(CO)COCC(CC)(CO)CO | -4.95%
50 | CC(C)OC(=O)c1ccccc1 | -0.626%
51 | C[N+]1(CC2COC(c3ccccc3)(C3CCCCC3)O2)CCCCC1 (centres undefined) | 10% [at 28.5 µM]
52 | Nc1ccccc1O | -4.04%
53 | C=CC(=O)OCCOCCOC(=O)C=C | 67.5%

Molecular target: 5-hydroxytryptamine receptor 2A (Homo sapiens) (UniProt P28223)
Test: 5-hydroxytryptamine receptor 2A (HTR2A) small molecule agonists, cell-based qHTS assay (AID 1963587); also: nearly all actives have a fitted effect of over 30% in size; also: potency is read from the fitted curve at half-maximal effect
Settings: HTR2A-CHO cells, calcium flux fluorescence, agonist mode; series mostly up to 76.8 µM; activation: at the top concentration
Outline: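 Kinetic calcium-flux fluorescence (2 min, 1 sec intervals) after compound addition in agonist mode. HTR2A-CHO cells were cultured 18 h, then dye-loaded 1 h at 37 C.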

Row | Compound | activation | Potency
54 | COc1ccc(C(=O)c2ccc(OC)cc2O)c(O)c1 | -0.502% | –
55 | CC(C)c1ccc(C(=O)N=C(N)N)cc1S(C)(=O)=O | -4.32% [at 35.6 µM] | –
56 | CCC(C(=O)OCCN(CC)CC)c1ccccc1 (centres undefined) | 12% [at 35.6 µM] | –
57 | COC(=O)c1cccc(Cl)c1 | – | 21.6 µM (active)
58 | C[Si](C)(CCCN)O[Si](C)(C)CCCN | 0.861% | –
59 | CCCCCCCCCCCCOC(=O)c1ccc(O)cc1 | -1.18% | –
60 | O=C1N(c2ccccc2)c2ccccc2C1(Cc1ccncc1)Cc1ccncc1 | -2.94% [at 35.6 µM] | –
61 | CCC(C=O)CC | 1.47% | –
62 | Cc1ccc2c(Cl)cc(Cl)c(O)c2n1 | -1.23% [at 35.6 µM] | –
63 | COc1ccc(CN(CCN(C)C)c2ncccn2)cc1 | -23.3% [at 35.6 µM] | –
64 | CCN1CCCC1CN (centres undefined) | 2.32% [at 35.6 µM] | –
65 | C/C(=N/NC(=O)c1ccncc1)C(=O)O | -0.16% [at 35.6 µM] | –
66 | O=C1Nc2cc(Cl)ccc2Oc2ccccc21 | -10.3% [at 35.6 µM] | –
67 | CCC(=O)c1c(O)cc(O)cc1O | -6.73% [at 35.6 µM] | –
68 | CC(C)(O)c1ccc(CNC(=O)c2cccnc2Oc2ccc(F)cc2)cc1 | -0.137% | –
69 | COc1ccc2c(c1)C(=O)N(CCc1ccc(S(=O)(=O)NC(=O)NC3CCCCC3)cc1)C(=O)C2(C)C | -8.34% [at 35.6 µM] | –

Row | Compound | activation | Potency
70 | CC(C)(C)C(=O)O | -0.0641% | –
71 | OCCCCC(O)CO (centres undefined) | -0.585% | –
72 | Cc1ccc(-n2[nH]c(C)c(N=Nc3cccc(-c4cccc(C(=O)O)c4)c3O)c2=O)cc1C | -9.32% [at 35.6 µM] | –
73 | CN(C)CC/C=C1/c2ccccc2COc2ccc(CC(=O)O)cc21 | -15.9% [at 35.6 µM] | –
74 | C=Cc1ccccc1C=C | -0.213% [at 199 µM] | –
75 | COc1ccc(/C=C/S(=O)(=O)NC(=O)c2ccc(C)cc2Cl)cc1 | -7.01% | –
76 | O=C=NCc1cccc(CN=C=O)c1 | 3.99% [at 15.9 µM] | –
77 | Cc1cc(S(=O)(=O)O)c(N)cc1Cl | -0.354% | –
78 | Nc1ccc(S(=O)(=O)Nc2ccccc2)cc1 | -21.3% [at 35.6 µM] | –
79 | O=Cc1ccc(F)c(Br)c1 | -1.85% | –
80 | CCC(CO)(CO)COCC(CC)(CO)CO | -5.59% | –
81 | CC(C)OC(=O)c1ccccc1 | -1.83% | –
82 | C[N+]1(CC2COC(c3ccccc3)(C3CCCCC3)O2)CCCCC1 (centres undefined) | -2.43% [at 35.6 µM] | –
83 | Nc1ccccc1O | 3.1% | –
84 | OCC(CO)(CO)COCC(CO)(CO)CO | -1.34% | –
